Results taken from PubChem BioAssay (NCATS).
Inconclusive results are not listed. Calls of active or inactive are those of the source. Unless noted, the call rests on the fitted dose curve; in most records, active means well fitted curve in either direction with a large enough effect (not every such curve was filed as active); inconclusive means small, poorly fitted or top-dose-only effect, or another doubt; inactive means flat fitted curve, though single readings scatter.

Key:
[1] = biological target: Lysosomal acid glucosylceramidase (Homo sapiens) (UniProt P04062); experiment: Glucocerebrosidase-p2 (AID 348; in the data active means potency below about 10 µM; further: potency means the concentration at half of the fitted maximal effect); details: purified GBA, blue fluorogenic substrate, 40 min
Chain of Lysosomal acid glucosylceramidase (Homo sapiens) (P04062 whole entry, looked up): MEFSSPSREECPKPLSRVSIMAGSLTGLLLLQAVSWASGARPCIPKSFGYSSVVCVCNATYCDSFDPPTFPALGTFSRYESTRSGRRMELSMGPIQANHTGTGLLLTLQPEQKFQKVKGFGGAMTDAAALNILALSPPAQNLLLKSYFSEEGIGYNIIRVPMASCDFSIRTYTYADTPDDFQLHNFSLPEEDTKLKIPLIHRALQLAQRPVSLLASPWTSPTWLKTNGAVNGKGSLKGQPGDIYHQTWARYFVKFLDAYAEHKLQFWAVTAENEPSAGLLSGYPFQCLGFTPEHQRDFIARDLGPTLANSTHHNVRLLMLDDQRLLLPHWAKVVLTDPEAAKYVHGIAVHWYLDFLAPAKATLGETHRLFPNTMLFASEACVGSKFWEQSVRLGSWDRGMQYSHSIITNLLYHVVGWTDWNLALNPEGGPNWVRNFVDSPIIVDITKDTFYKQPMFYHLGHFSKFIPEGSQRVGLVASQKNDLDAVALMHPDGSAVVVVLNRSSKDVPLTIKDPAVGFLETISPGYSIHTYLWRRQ
Method in brief: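 Normal human glucocerebrosidase (0.2 nM) with blue fluorogenic substrate (80 uM final) in citrate/phosphate pH 5.9 with 10mM sodium taurocholate, 0.01% tween-20; 40 min RT, NaOH/glycine stop; fluorescence Ex 365/Em 440; AC50 from a titration from 0.6 nM upwards.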

[2] = AP1 Signaling Pathway (AID 357); details: ME-180 AP-1-bla reporter, EGF-induced, beta-lactamase ratio, 5 h; at 7.69 µM (top of the series) unless noted;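 further: ME-180 reporter cells stimulated with EGF at its EC50 level; on the % scale 0 is the no-effect control and ±100 the full control effect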
Method in brief: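 Titration-series screen for positive or negative modulators of EC50 EGF-induced signaling in ME-180 cells carrying an AP-1-driven beta-lactamase reporter. After 5 hours at 37 degrees Celsius, CCF4 460nm/530nm emission ratio gave %Activity; AC50 values derived.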

[3] = biological target: Cytochrome P450 1A2 (Homo sapiens) (UniProt P05177); experiment: p450-cyp1a2 (AID 410; calls by dose curve; further: potency means the concentration at half of the fitted maximal effect;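 on activity change, negative = inhibition: -100% = full effect of reference inhibitor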); details: recombinant CYP1A2, luciferin-ME demethylation, luminescence; series mostly up to 57 µM
Chain of Cytochrome P450 1A2 (Homo sapiens) (P05177 whole entry, looked up): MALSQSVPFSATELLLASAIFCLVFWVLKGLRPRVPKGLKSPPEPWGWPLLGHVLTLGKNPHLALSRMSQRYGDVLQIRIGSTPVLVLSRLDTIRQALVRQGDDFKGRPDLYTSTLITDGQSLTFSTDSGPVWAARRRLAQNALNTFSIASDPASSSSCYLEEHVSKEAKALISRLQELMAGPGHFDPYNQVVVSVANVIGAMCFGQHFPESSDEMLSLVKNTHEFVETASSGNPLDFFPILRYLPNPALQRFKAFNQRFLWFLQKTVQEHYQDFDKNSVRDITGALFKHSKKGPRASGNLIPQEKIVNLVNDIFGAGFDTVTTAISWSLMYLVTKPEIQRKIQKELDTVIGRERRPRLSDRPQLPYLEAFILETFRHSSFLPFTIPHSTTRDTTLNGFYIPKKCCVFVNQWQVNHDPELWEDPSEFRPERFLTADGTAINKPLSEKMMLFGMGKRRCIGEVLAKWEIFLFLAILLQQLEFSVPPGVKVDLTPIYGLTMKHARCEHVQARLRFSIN
Method in brief: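 O-Demethylation of luciferin 6' methyl ether by human CYP1A2 is monitored as luciferase luminescence. Substrate sits at Km (100uM); enzyme is 20nM. Values are scaled to 57 uM furafylline as maximal inhibition.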

[4] = NFAT Signaling Pathway (AID 444); details: Jurkat NFAT-bla M1, carbachol, beta-lactamase ratio, 5 h; at 7.69 µM (top of the series) unless noted;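 further: carbachol stimulus at about its EC50 of 1 µM final; on the % scale 0 is the no-effect control and ±100 the full control effect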
Method in brief: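 Jurkat cells carrying an NFAT-driven β-lactamase reporter and co-transfected muscarinic M1 receptor were treated with compound plus carbachol (1 uM final, an EC50 level) for 5 h at 37 °C. CCF4 loading followed for 1 h at RT; 460/530 nm ratio gave %activity.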

[5] = Stat Signaling Pathway (AID 446); details: ME-180 (cervical carcinoma) SIE beta-lactamase reporter, IL-6 stimulated, 5 h; at 7.69 µM (top of the series) unless noted;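 further: ME-180 cervical cancer cells given 40 pM IL-6 alongside compound; SIE-controlled beta-lactamase reporter measured as 460/530 nm FRET emission ratio; on the % scale 0 is the no-effect control and ±100 the full control effect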
Method in brief: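 Compound effects on IL-6-induced STAT reporter activity were measured in ME-180 cells. After overnight culture, cells were co-treated with 40 pM IL-6 for 5 hrs before beta-lactamase substrate loading at room temperature.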

[6] = biological target: Glucocorticoid receptor (Homo sapiens) (UniProt P04150); experiment: GR-EFC Redistribution (AID 451; calls by dose curve; further: potency means the concentration at half of the fitted maximal effect); details: CHO-K1 GR-EFC translocation, beta-gal luminescence, 2 h
Chain of Glucocorticoid receptor (Homo sapiens) (P04150 whole entry, looked up, the tested form may be a part): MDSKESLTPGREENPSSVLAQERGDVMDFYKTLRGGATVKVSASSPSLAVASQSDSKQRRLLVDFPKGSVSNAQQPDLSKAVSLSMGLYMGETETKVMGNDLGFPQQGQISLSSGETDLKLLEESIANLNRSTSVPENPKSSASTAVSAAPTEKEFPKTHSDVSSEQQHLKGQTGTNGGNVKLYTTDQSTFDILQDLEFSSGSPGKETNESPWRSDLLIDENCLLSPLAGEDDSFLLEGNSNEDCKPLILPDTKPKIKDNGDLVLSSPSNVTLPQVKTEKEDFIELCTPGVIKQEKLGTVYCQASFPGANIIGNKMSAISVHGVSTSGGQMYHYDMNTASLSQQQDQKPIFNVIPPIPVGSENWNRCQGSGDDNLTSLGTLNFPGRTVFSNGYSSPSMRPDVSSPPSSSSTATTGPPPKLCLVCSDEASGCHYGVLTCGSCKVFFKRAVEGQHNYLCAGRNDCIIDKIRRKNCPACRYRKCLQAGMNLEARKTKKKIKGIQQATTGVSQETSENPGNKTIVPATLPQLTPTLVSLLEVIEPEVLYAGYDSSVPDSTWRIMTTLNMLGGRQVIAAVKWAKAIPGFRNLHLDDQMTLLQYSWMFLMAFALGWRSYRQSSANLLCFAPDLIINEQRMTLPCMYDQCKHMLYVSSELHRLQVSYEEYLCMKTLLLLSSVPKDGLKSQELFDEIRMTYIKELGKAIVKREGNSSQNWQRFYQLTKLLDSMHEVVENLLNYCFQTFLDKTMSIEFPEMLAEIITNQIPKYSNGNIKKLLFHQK
Method in brief: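 CHO-K1 cells stably expressing nuclear-localized β-gal enzyme acceptor and GR fused C-terminally to the enzyme donor fragment; ligand-driven nuclear translocation restores β-gal by complementation. Compounds titrated up to 46 uM final, 2 h at 37 °C; luminescence read.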

[7] = biological target: Mitogen-activated protein kinase 10 (Mus musculus) (UniProt Q61831); experiment: JNK3 AlphaScreen Assay (AID 530); details: JNK3 lysate, c-Jun phosphorylation; series mostly up to 57.1 µM;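 further: kinase came from lysate of stimulated human HepG2 cells; signal reports phosphorylation of biotinylated GST-cJun 1-79 at Ser73 with 10 µM ATP; on the % scale 0 is the no-effect control and ±100 the full control effect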
Method in brief: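 Phosphorylation of biotinylated GST-cJun(1-79) at Ser73 is measured by AlphaScreen proximity luminescence. Enzyme is JNK3 in HepG2 lysates activated with interleukin-1beta and tumor necrosis factor alpha; ATP is 10 uM final.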

[8] = biological target: 3',5'-cyclic-AMP phosphodiesterase 4B (Homo sapiens) (UniProt Q07343); experiment: qHTS Assay for Inhibitors of PDE-IV (AID 607; active means well fitted activation curve with a large enough effect in the main read-out, with a control signal flat, not every such curve was filed as active; further: % of control where 0% means no effect); details: HEK293 ACTOne CNG channel cells, membrane potential fluorescence; series mostly up to 22.9 µM
Chain of 3',5'-cyclic-AMP phosphodiesterase 4B (Homo sapiens) (Q07343 whole entry, looked up): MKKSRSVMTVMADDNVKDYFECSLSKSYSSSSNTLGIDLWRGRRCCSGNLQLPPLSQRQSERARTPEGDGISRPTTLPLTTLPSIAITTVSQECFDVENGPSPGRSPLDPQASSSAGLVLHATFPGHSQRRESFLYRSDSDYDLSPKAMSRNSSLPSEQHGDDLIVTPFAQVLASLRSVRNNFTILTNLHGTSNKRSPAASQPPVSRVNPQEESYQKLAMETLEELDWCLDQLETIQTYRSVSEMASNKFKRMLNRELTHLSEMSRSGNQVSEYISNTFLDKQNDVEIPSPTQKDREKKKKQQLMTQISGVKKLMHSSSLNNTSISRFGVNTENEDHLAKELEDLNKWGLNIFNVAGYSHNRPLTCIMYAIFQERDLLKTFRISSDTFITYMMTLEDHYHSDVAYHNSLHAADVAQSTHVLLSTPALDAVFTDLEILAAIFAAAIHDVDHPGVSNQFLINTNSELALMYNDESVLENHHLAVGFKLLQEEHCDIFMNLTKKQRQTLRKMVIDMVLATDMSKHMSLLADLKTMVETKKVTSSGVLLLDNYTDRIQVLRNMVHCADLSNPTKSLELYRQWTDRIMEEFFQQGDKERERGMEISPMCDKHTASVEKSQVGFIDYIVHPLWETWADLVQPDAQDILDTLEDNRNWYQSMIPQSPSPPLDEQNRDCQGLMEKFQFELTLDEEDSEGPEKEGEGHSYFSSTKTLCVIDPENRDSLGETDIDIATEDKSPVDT
Method in brief: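 ACTOne HEK293 cells carry a modified cAMP-gated CNG channel and express endogenous PDE4; plated 1000 cells/well, compounds up to 22.9 uM final. Membrane-potential dye fluorescence (ex 535/em 590) was read; parental cells received 10 uM forskolin + 100 uM RO 20-1724.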

[9] = qHTS Assay for Lipid Storage Modulators (AID 1519; calls by dose curve); details: Drosophila S3 cells, BODIPY lipid droplet/cell ratio, laser cytometry, cells loaded with oleic acid; for activity change, negative = inhibition: at 57.5 µM (top of the series)
Method in brief: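 Cells seeded at 5,000 per well were treated with compounds over a concentration series and loaded with oleic acid (400 uM, as added). Lipid droplet fluorescence (488 nm excitation, 500-530 nm channel) was read by laser-scanning cytometry and normalized to 20 uM Triacsin C.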

[10] = Primary qHTS for small molecule stabilizers of the endoplasmic reticulum resident proteome: Secreted ER Calcium Modulated Protein (SERCaMP) assay (AID 1508630; active means well fitted inhibition curve with a large enough effect; further: on the % scale 0 is the no-effect control and ±100 the full control effect); details: SH-SY5Y GLuc-SERCaMP (Gaussia luciferase released on ER calcium loss) secretion, thapsigargin, luminescence; series mostly up to 38.4 µM
Method in brief: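 The SH-SY5Y reporter protocol was run at 3 concentrations up to 38.3 uM (primary) or 11 concentrations (follow-up): 16 h compound, 100 nM thapsigargin for 4 h, then extracellular luciferase luminescence.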

[11] = measured here: cell count channel max response
[12] = measured here: lipid channel max response

CC(C)NC(=O)N1CCC2(CC1)CCN(S(C)(=O)=O)CC2
inactive: Potency [1] > 11.4 µM | activity change, negative = inhibition [2] -12.4% | Potency [3] | activity change, negative = inhibition [4] 6.9% | activity, negative = inhibition [5] 4.06% | Potency [6] > 46 µM | outcome [7] | Potency [8] | activity change, negative = inhibition [9] -0.0632% | Potency [10]
5.94%: max response [9, 12]
6.33%: max response [9, 11]

Cc1noc(C)c1C(=O)N1CCC[C@@]2(CCN(c3ncccn3)C2)C1
6.75%: max response [9, 12]
inactive: Potency [1] > 11.4 µM | activity change, negative = inhibition [2] 2.18% | Potency [3] | activity change, negative = inhibition [4] 7.6% | activity, negative = inhibition [5] -3.95% | Potency [6] > 46 µM | outcome [7] | Potency [8] | activity change, negative = inhibition [9] -1.94% | Potency [10]
7.95%: max response [9, 11]

COC(=O)N1CCC2(CCN(C(=O)Nc3ccccc3)CC2)CC1
inactive: Potency [1] > 11.4 µM | activity change, negative = inhibition [2] -4.41% | Potency [3] | activity change, negative = inhibition [4] 4.8% | activity, negative = inhibition [5] 0.0402% | Potency [6] > 46 µM | outcome [7] | Potency [8] | activity change, negative = inhibition [9] 5.74% | Potency [10]
17.4%: max response [9, 12]
8.07%: max response [9, 11]

O=C(Nc1cccc(F)c1)N1CCC2(CC1)CCN(C(=O)c1cnccn1)CC2
inactive: Potency [1] > 11.4 µM | activity change, negative = inhibition [2] -10.4% | Potency [3] | activity change, negative = inhibition [4] 20.5% | activity, negative = inhibition [5] -10.8% | Potency [6] > 46 µM | outcome [7] | Potency [8] | activity change, negative = inhibition [9] 3.08% | Potency [10]
11.7%: max response [9, 11]
15.9%: max response [9, 12]

COC(=O)N1CCC[C@@]2(CCN(C(=O)Nc3ccccc3)C2)C1
active: Potency [3] 12.6 µM
3.51%: max response [9, 12]
inactive: Potency [1] > 11.4 µM | activity change, negative = inhibition [2] -3.51% | activity change, negative = inhibition [4] 8.29% | activity, negative = inhibition [5] -0.455% | Potency [6] > 46 µM | outcome [7] | Potency [8] | activity change, negative = inhibition [9] 3.74% | Potency [10]
-3.53%: max response [9, 11]

Cc1noc(C)c1C(=O)N1CCC2(CC1)CN(c1ccccc1)C2
inactive: Potency [1] > 11.4 µM | activity change, negative = inhibition [2] -19.3% | Potency [3] | activity change, negative = inhibition [4] 3.6% | activity, negative = inhibition [5] -19% | Potency [6] > 46 µM | outcome [7] | Potency [8] | activity change, negative = inhibition [9] 4.6% | Potency [10]
-4.97%: max response [9, 11]
1.75%: max response [9, 12]

COC(=O)N1CCC[C@@]2(CCN(c3ccccn3)C2)C1
active: Potency [3] 15.8 µM
inactive: Potency [1] > 11.4 µM | activity change, negative = inhibition [2] -6.02% | activity change, negative = inhibition [4] -1.97% | activity, negative = inhibition [5] 7.71% | Potency [6] > 46 µM | outcome [7] | Potency [8] | activity change, negative = inhibition [9] 5.17% | Potency [10]
11%: max response [9, 12]
2.62%: max response [9, 11]

O=C(Nc1cccc(F)c1)N1CCC2(CC1)CCN(C(=O)c1csnn1)CC2
inactive: Potency [1] > 11.4 µM | activity change, negative = inhibition [2] -8.39% | Potency [3] | activity change, negative = inhibition [4] 26.3% | activity, negative = inhibition [5] -9.77% | Potency [6] > 46 µM | outcome [7] | Potency [8] | activity change, negative = inhibition [9] 5.59% | Potency [10]
12.6%: max response [9, 11]
21.6%: max response [9, 12]

Cc1noc(C)c1C(=O)N1CCC2(CC1)CN(C(=O)Nc1cccc(F)c1)C2
-0.901%: max response [9, 12]
inactive: Potency [1] > 11.4 µM | activity change, negative = inhibition [2] 6.42% | Potency [3] | activity change, negative = inhibition [4] 19.9% | activity, negative = inhibition [5] 0.457% | Potency [6] > 46 µM | outcome [7] | Potency [8] | activity change, negative = inhibition [9] 1.43% | Potency [10]
-7.63%: max response [9, 11]

Cc1noc(C)c1C(=O)N1CCC2(CC1)CN(c1ncccn1)C2
24.4%: max response [9, 12]
15.3%: max response [9, 11]
inactive: Potency [1] > 11.4 µM | activity change, negative = inhibition [2] -8.73% | Potency [3] | activity change, negative = inhibition [4] 13.3% | activity, negative = inhibition [5] 2.57% | Potency [6] > 46 µM | outcome [7] | Potency [8] | activity change, negative = inhibition [9] 6.33% | Potency [10]

CC(=O)N1CCC[C@@]2(CCN(c3ncccn3)C2)C1
inactive: Potency [1] > 11.4 µM | activity change, negative = inhibition [2] 2.25% | Potency [3] | activity change, negative = inhibition [4] 13.2% | activity, negative = inhibition [5] -10.4% | Potency [6] > 46 µM | outcome [7] | Potency [8] | activity change, negative = inhibition [9] 2.8% | Potency [10]
18.6%: max response [9, 11]
25.4%: max response [9, 12]

CS(=O)(=O)N1CCC2(CCCN(C(=O)Nc3ccccc3)C2)CC1
3.7%: max response [9, 11]
active: Potency [3] 15.8 µM
inactive: Potency [1] > 11.4 µM | activity change, negative = inhibition [2] -5.5% | activity change, negative = inhibition [4] 11% | activity, negative = inhibition [5] 3.16% | Potency [6] > 46 µM | outcome [7] | Potency [8] | activity change, negative = inhibition [9] 1.48% | Potency [10]
9.01%: max response [9, 12]

COCC(=O)N1CCC2(CC1)CN(Cc1cc(C(F)(F)F)cc(C(F)(F)F)c1)C2
17.9%: max response [9, 12]
inactive: Potency [1] > 11.4 µM | activity change, negative = inhibition [2] 11% | activity change, negative = inhibition [4] 23.6% | activity, negative = inhibition [5] -2.63% | Potency [6] > 46 µM | outcome [7] | Potency [8] | activity change, negative = inhibition [9] -7.21% | Potency [10]
25.1%: max response [9, 11]
active: Potency [3] 25.1 µM

CS(=O)(=O)N1CCC2(CCN(C(=O)Nc3cccc(F)c3)CC2)CC1
4.7%: max response [9, 11]
11.5%: max response [9, 12]
inactive: Potency [1] > 11.4 µM | activity change, negative = inhibition [2] -2.81% | Potency [3] | activity change, negative = inhibition [4] 8.92% | activity, negative = inhibition [5] -6.54% | Potency [6] > 46 µM | outcome [7] | Potency [8] | activity change, negative = inhibition [9] 4.55% | Potency [10]
